# Results reported in PubChem BioAssay AID588651 (The Scripps Research Institute Molecular Screening Center, 2011).
# Calls of active or inactive are those of the source. No stated cut-off is given here; in the data, active means inhibition above about 65%; inactive means the rest.
# Tested on: Antitargets
# Test: Fam108b inhibition by ABPP, late-stage follow-up, biochemical, gel-based ABPP, recombinant soluble Fam108b, HTS hits, complex proteome (AID 588651);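 further: Fam108b spiked into mouse brain membrane proteome; tested at 20 µM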
# Conditions: FP-rhodamine labeling in proteome
row,SMILES,outcome
1,NC(Cc1cc(O)c(O)cc1O)C(=O)O (stereo not drawn),inactive
2,C[n+]1c(-c2ccccc2)c2cc(N)ccc2c2ccc(N)cc21,inactive
3,Cc1ccccc1N1C(=O)/C(=C/c2ccco2)C(=O)NC1=S,inactive
